According to PubChem BioAssay AID1069 (NMMLSC, 2008):
Values without a mark were called inactive. Calls of active or inactive are those of the source.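 The calls were made as follows: active = high combined rank on largest and smallest cell-count-weighted shift across three tests, rank score above 45, floors 50 and 25 (some results past the limit were not filed as active); inactive = the rest.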

Assay: LNCaP granularity increase inducers, single-point recheck – cell-based, side scatter shift, flow cytometry, confirmation (AID 1069);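 also: LNCaP human prostate cancer cells in low-serum medium with charcoal-stripped FBS; percent of cells with raised granularity gated so DMSO controls show 10%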
Conditions: LNCaP differentiation, 4 d, at 100 µM, stronger effect = higher value

| Compound | side scatter shift |
| --- | --- |
| Cc1ccccc1CN1CCN(CC(=O)NCCCN2CCN(c3ccc(F)cc3)CC2)C1=O | 3.3% |
| Cc1noc(C)c1S(=O)(=O)N1CCC(C(=O)NCCN2CCC(C)CC2)CC1 | 12.7% |
| Cc1oc(-c2ccc(Cl)cc2)nc1CN1CCCC(C(=O)NCc2ccccn2)C1 (stereo not drawn) | 26.5% |
| CCN(CCNC(=O)C1CCCN(Cc2nc(-c3ccc(OC)cc3)oc2C)C1)c1ccccc1 (stereo not drawn) | 27.8% |
| COC(=O)c1[nH]c2c(c1C)C(=O)CCC2 | 7.2% |
| Cn1c(=O)cc(OCC(=O)NCCCN2CCN(c3cccc(Cl)c3)CC2)c2ccccc21 | 20% |
| Cc1ccccc1Cn1cnc2c(cnn2C(C)(C)C)c1=O | 15.4% |
| COc1ccc(C)cc1NC(=O)CCC(=O)Nc1ccc2nc(N3CCN(C)CC3)cc(C)c2c1 | 10.5% |
| COc1ccccc1N1CCN(Cc2cc(Br)c(O)c3ncccc23)CC1 | 35.3% |
| Cn1c(=O)n(C)c2cc(CN3C(=O)OC(C)(C)C3(C)O)ccc21 (stereo not drawn) | 7.1% |
| CN1CCN(c2cc3c(c4c2[nH]c2ccccc24)C(=O)CC(C)(C)C3)CC1 | 16.1% (active) |
| Cn1c(C(=O)NCCN2CCN(c3ccccc3F)CC2)cc2c(=O)n(C)c3ccccc3c21 | 50% |
| CCn1c(=O)cc(OCC(=O)NCCCN2CCN(c3cccc(Cl)c3)CC2)c2ccccc21 | 40% |
| O=C(Nc1cccc(Cl)c1)N1CCN(Cc2ccccc2)CC1 | 7.1% |
| CCN1C=C(Cc2cccs2)C2=C(C1)C(c1cccs1)C(C#N)=C(N)O2 (stereo not drawn) | 20% |
| COc1ccc(N2CCN(CCCNC(=O)CC3Oc4ccc(C)cc4NC3=O)CC2)cc1 (stereo not drawn) | 50% (active) |
| Cc1cc(N2CCC(N(C)C3CCCC3)CC2)nc2cc(O)ccc12 | 65.4% |
| CCn1c(=O)cc(OCC(=O)O)c2ccccc21 | 31.8% |
| Cc1cc2c(=O)n(CC(=O)N3CCN(c4ccccc4)CC3)cnc2s1 | 30.4% |

| Compound | side scatter shift |
| --- | --- |
| Nc1ccccc1NC(=O)c1ccccc1N | 5.9% |
| CCN1CCN(CCNC(=O)C2CCN(Cc3nc(-c4ccc(Cl)cc4)oc3C)CC2)CC1 | 44.7% (active) |
| Cn1c(=O)cc(SCC(=O)NCCCN2CCN(c3ccc(F)cc3)CC2)c2ccccc21 | 46.7% |
| COc1ccc(-n2c(C)nc3c(cnn3-c3ccc(Cl)cc3)c2=O)cc1 | 4.4% |
| COc1ccc(-n2cc(-c3ccccc3)c3c(N4CCN(CCO)CC4)ncnc32)cc1 | 33.3% |
| COc1ccc(N2CCN(CCCNC(=O)C3CCCN(S(=O)(=O)c4cnc[nH]4)C3)CC2)cc1 (stereo not drawn) | 32.3% |
| COc1ccc(Cc2noc(-c3ccc(C)cc3)n2)cc1 | 21.4% |
| CCC(=O)N(Cc1ccco1)c1nc(-c2cc(OC)ccc2OC)cs1 | 13.2% |
| O=C(NCCCN1CCN(c2ccccc2F)CC1)C1CCN(S(=O)(=O)c2cccs2)CC1 | 22.7% |
| COC(=O)c1ccc2c(=O)n(Cc3ccco3)c(SCC(=O)Nc3ccc(C)c(Cl)c3)nc2c1 | 21% |
| COc1ccc2nc(NC(=O)C(NS(=O)(=O)c3cccs3)C(C)C)sc2c1 (stereo not drawn) | 35.8% |
| CCN(CC)CCCNC(=O)c1cc(-c2ccc(Cl)c(Cl)c2)on1 | 22.7% |
| COc1ccc(-c2noc(CCC(=O)NCCCN3CCC(C)CC3)n2)cc1 | 23.8% |
| c1ccc(N2CCN(c3nnc(Cc4cccnc4)c4ccccc34)CC2)nc1 | 17.5% |
| Cn1c(C(=O)NCCCN2CCN(c3ccccc3F)CC2)cc2c(=O)n(C)c3ccccc3c21 | 20% |
| CCOC(=O)c1c(NCc2ccc3c(c2)OCO3)c2ccccc2[nH]c1=O | 12.8% |
| O=C(CN1CCN(Cc2ccc3c(c2)OCO3)CC1)N1CCc2[nH]c3ccc(F)cc3c2C1 | 20.8% |
| CCCCOC(=O)Nc1cc(C(=O)OC)ccc1C(=O)OC | 21% |
| Cc1cc(=O)oc(C)c1C(=O)NCCCN1CCN(c2ccc(F)cc2)CC1 | 8.5% |
